The structures appear in SMILES notation. Results with a measured potency or affinity are listed apart. Activity calls are given as the source filed them. No rule for the calls is given here.

A short description of the experiment: VEEV TC-83 cytopathic effect inhibition, confirmation, cell-based, TC-83 strain, set 7 (AID 651734). Conditions: VEEV TC-83 infected cells; series mostly up to 50 µM; inhibition: at the top concentration.
What is called inhibition is the drop in the measured response relative to a control, in per cent. Turning to `COc1ccc(CNc2nc(=O)c3cccnc3s2)cc1`, the “inhibition” value is -4.9% (inactive).
In the case of `CCN1CCN(C2c3ncccc3C(=O)N2c2ccccc2)CC1` (centres undefined) it was 1.8% (inactive); in that of `CCN1CCN(Cc2nc3ccc(-c4ccccn4)cc3c(=O)n2-c2ccccc2)CC1`, 11.6% (inactive).
In the case of `COc1ccc(Nc2nc(=O)c3cccnc3s2)cc1` it was -0.67% (inactive).

Values taken from PubChem BioAssay AID651734 (Southern Research Specialized Biocontainment Screening …, 2012).
